PostGolgi yeast: growth inhibition of a yeast mutant, post-Golgi transport screen | post-Golgi transport phenotypic cell assay | inhibition, % at 10 µM | 98,000 compounds, 0.9% hits;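 further: yeast cells grown in 1536-well plates; yeast grown about 18 h at 30C before absorbance read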
CYP2C9 activ: CYP2C9 (human) activation; P11712; recombinant CYP2C9, luciferin-H conversion, luminescence; hits give high values; factor 1 = untreated enzyme, 0 = blocked; activation factor at 5 µM; 96,000 compounds, 1.4% hits;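 active means activation factor of 2 or more for CYP2C9 at a 5 µM dose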
CYP2C9 inhib: blocks human cytochrome P450 2C9; P11712; CYP2C9 Supersomes, luciferin-H conversion, luminescence; inhibition, % at 5 µM; 96,000 compounds, 20% hits; AID 777;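 active means blocking of liver enzyme CYP2C9 beyond about 50% at 5 µM, limit read from the data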
CYP2C19 inhib: inhibitors of human CYP2C19. CYP2C19 Supersomes, luciferin-H EGE luminescence, 30 min. 96,000 compounds, 21% hits. inhibition, % at 5 µM. P33261;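 active means CYP2C19 inhibition above a set limit at 5 µM in the primary screen, cut at about 50% in these data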
Target sequence (P33261 whole entry, looked up): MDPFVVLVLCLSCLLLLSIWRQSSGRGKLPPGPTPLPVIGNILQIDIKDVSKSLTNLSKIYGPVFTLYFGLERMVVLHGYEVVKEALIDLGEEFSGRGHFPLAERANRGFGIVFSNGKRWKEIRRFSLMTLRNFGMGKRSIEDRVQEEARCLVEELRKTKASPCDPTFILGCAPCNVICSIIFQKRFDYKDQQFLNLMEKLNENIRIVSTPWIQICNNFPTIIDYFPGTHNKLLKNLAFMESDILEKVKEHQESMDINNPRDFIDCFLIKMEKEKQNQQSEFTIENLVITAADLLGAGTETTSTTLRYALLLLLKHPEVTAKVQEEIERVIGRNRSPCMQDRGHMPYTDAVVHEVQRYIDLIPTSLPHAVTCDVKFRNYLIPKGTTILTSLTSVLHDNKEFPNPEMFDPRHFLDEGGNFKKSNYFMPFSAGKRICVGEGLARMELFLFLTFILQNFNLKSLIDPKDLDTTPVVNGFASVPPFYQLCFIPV
PostGolgi ctrl: growth of the yeast control strain, post-Golgi counter-screen; efflux-deficient yeast background strain, growth absorbance A615, 16 h; inhibition, % at 10 µM; 98,000 compounds, 5% hits; AID 738
CYP2C19 activ: activators of human cytochrome P450 2C19 | activation factor at 5 µM | AID 1025 | recombinant CYP2C19, luciferin-H EGE luminescence; hits give high values; 0 = fully inhibited enzyme, 1 = untreated enzyme | P33261 | 96,000 tested, under 10 active;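 active means activation factor of at least 2 at 5 µM in the primary screen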
A number is an active result; n = inactive; x = no result given. In the library only some 32% were active in any assay of this set; here they are far more common. Unless noted, no stated cut-off is given here; in the data, active means inhibition above about 30%; inactive means the rest.

SMILES	PostGolgi yeast	CYP2C9 activ	CYP2C9 inhib	CYP2C19 inhib	PostGolgi ctrl	CYP2C19 activ
Cc1oc2cc3oc(=O)c4c(c3cc2c1C)CCC4	n	n	n	63	n	n
COC(=O)[C@@H](NC(=O)N(C1CCCCC1)C1CCCCC1)C(C)C	n	n	n	n	n	n
CCOC(=O)Cn1c(=O)oc2cc(S(=O)(=O)NCCC(C)C)ccc21	n	n	80	n	n	n
c1ccc2c(c1)OCC(c1nn3c(Cn4nnc5ccccc54)nnc3s1)O2 (stereo unspecified)	n	n	n	n	n	n
N#CC1=C(N)Oc2cc(N)ccc2C1C1CC=CCC1 (stereo unspecified)	n	n	75.9	89.2	n	n
O=C(CSc1nnc(C23CC4CC(CC(C4)C2)C3)o1)Nc1ccc(N2CCOCC2)c(Cl)c1	n	n	n	n	n	n
CCCCc1c(O)c2ccccc2[nH]c1=O	n	n	n	n	43.4	n
CC(/C=N/n1cnnc1)=C\c1ccco1	n	x	x	x	n	x
O=C(CCN1C(=O)c2ccccc2C1=O)Nn1cnnc1	n	n	90.1	n	n	n
COc1ccc(OC)c(NC(=O)c2ccc(CN3CCOCC3)cc2)c1	n	2	n	n	n	n
COC(=O)c1ccc(CSc2nc3scc(-c4cccs4)c3c(=O)[nH]2)o1	n	n	57.2	n	n	n
O=C(Nc1ccccc1)OCc1ccccn1	n	n	n	51	n	n
CCC/C(=N/NC(=O)c1csc(C)c1C)c1ccc(Cl)s1	n	n	n	n	n	n
COc1ccc(-c2[nH]ncc2/C=C(/C#N)C(=O)NC2CCCCCC2)cc1	n	n	n	n	50.2	n
Cc1ccc2c(c1)cc1c(=O)[nH]ncn12	n	n	n	n	n	n
CCn1c2ccccc2c2cc(C3C(C#N)=C(N)Oc4n[nH]c(COC)c43)ccc21 (stereo unspecified)	n	n	58.7	n	n	n
Cc1cc(C(=O)CSc2n[nH]c(N)n2)c(C)n1-c1cc(F)ccc1F	n	n	54	76	n	n
Cc1cc(C(=O)OCC(=O)N2c3ccccc3CC2C)c(C)o1 (stereo unspecified)	n	n	n	75	n	n
CCCCCCCCSc1nnc(CSc2nc3nc(C)cc(C)n3n2)o1	n	n	n	n	n	n
COc1cccc(C(=O)Nc2nc(-c3ccc(S(=O)(=O)N4CCOCC4)cc3)cs2)c1	n	n	83	n	n	n
Cc1ccccc1-c1nc(CS(=O)(=O)CC(=O)NCCCN2C(C)CCCC2C)c(C)o1 (stereo unspecified)	n	n	n	n	n	n
Cc1ccc(S(=O)(=O)NC(C(=O)OCC(=O)NC(=O)c2cccn2C)C(C)C)cc1 (stereo unspecified)	n	n	n	59.2	n	n
CCCC1(C(=O)OCC)NC(c2ccc(N(C)C)cc2)C2C(=O)N(c3ccc(OCC)cc3)C(=O)C21 (stereo unspecified)	n	n	n	74	n	n
CCC(c1nnnn1C(C)(C)CC)N(CCCO)Cc1cc2cc(C)cc(C)c2[nH]c1=O (stereo unspecified)	n	n	76.1	62.6	n	n
c1ccn2c(CNc3ncnc4sccc34)nnc2c1	n	x	x	x	n	x
SMILES	PostGolgi yeast	CYP2C9 activ	CYP2C9 inhib	CYP2C19 inhib	PostGolgi ctrl	CYP2C19 activ
C=CCNC(=O)c1onc(CCl)c1C(=O)OC	n	n	n	n	n	n
COc1ccc2c(Cl)c(C(=O)NCCCn3ccnc3)sc2c1	n	n	90.8	97.5	n	n
COc1ccc(OC)c(N(CC(=O)Nc2ccc(NC(C)=O)cc2)S(C)(=O)=O)c1	n	n	n	n	30.6	n
O=C(NCC(c1cccnc1)N1CCN(c2ccccc2)CC1)c1ccc2c(c1)OCO2 (stereo unspecified)	74	n	76	59	n	n
CCN(CC)CCCn1c(=S)[nH]c2cc(Cl)ccc2c1=O	n	n	n	n	n	n
CCC(=O)c1ccc(OCC(=O)Nc2nn3cnnc3s2)cc1	n	n	84	n	n	n
Cc1ccc(OCC(=O)N(Cc2ccc(N(C)C)cc2)C2CCS(=O)(=O)C2)cc1 (stereo unspecified)	n	n	68	54	n	n
COc1ccc(C2(CNC(=O)/C=C\c3ccco3)CCCC2)cc1OC	n	n	n	n	n	n
CN(C)c1nc2ccc(OCCN3CCCCC3)cc2s1	n	n	n	n	n	n
CC(C)Nc1oc(Cc2cccc3ccccc23)nc1C#N	n	n	55.8	98.9	n	n
c1ccc(-c2nnc3sc(-c4csc5c4CCCC5)nn23)cc1	n	n	n	n	75	n
O=S(=O)(CCc1nc2ccccc2s1)c1ccc(Cl)cc1	n	n	n	n	n	n
CCOC(=O)c1cn2nc(-c3ccc(OC)cc3)cc2nc1C1CCN(C(=O)OC(C)(C)C)CC1	n	n	63.4	n	n	n
O=C(CSc1nnc2ccccn12)NC(=O)NC1CCCC1	n	n	n	n	n	n
COc1ccc(-c2nnc3ccc(SCC(=O)N4CCCCC4)nn23)cc1OC	n	n	n	n	n	n
O=C(COC(=O)c1cncc(Br)c1)NCCC1=CCCCC1	n	n	72.1	88.1	n	n
Cc1cc(-c2nc3c4c5c(sc4[nH]c(=O)n3n2)CCC5)c(C)o1	n	n	51	n	31	n
O=C(C1CCN(S(=O)(=O)c2cccc3cccnc23)CC1)N1CCn2c1nc1ccccc12	n	n	n	n	n	n
CC(C)OC(=O)CN1CCN(C2c3ccccc3-c3ccccc32)CC1	n	n	n	n	n	n
COc1ccc(S(=O)(=O)N2CCC(C(=O)c3ccc4c(c3)OCCO4)CC2)cc1	n	x	x	x	n	x
CCOc1ccccc1N(C(=O)CNS(=O)(=O)c1ccccc1)C(CC)C(=O)NCc1ccco1 (stereo unspecified)	n	n	n	n	n	n
CCNS(=O)(=O)c1c(C)cc(N2CCCC2=O)cc1C	n	n	n	n	n	n
O=c1cc(-c2ccccc2)nc(N2CCN(Cc3ccc4c(c3)OCO4)CC2)[nH]1	n	n	n	n	n	n
Nc1c(N2CCCCC2)c(=O)[nH]c(=O)n1-c1ccccc1	n	n	n	55	n	n
Cc1cc(N2CCOCC2)nc(SCc2ccc(Cl)cc2Cl)n1	n	n	64	n	42	n
SMILES	PostGolgi yeast	CYP2C9 activ	CYP2C9 inhib	CYP2C19 inhib	PostGolgi ctrl	CYP2C19 activ
N#CC1=C(N)OC2=C(C(=O)CCC2)C1c1ccccc1 (stereo unspecified)	n	n	n	n	n	n
CC1CC(C)CN(S(=O)(=O)c2cccc(C(=O)OCCN3CCCC3=O)c2)C1 (stereo unspecified)	n	n	n	n	n	n
COC(=O)CSc1nnc(-c2ccc(S(=O)(=O)NCc3ccccc3Cl)cc2)o1	n	n	n	n	n	n
CN(Cc1ccccc1)c1oc(COc2ccccc2F)nc1C#N	n	n	99	100	n	n
Cc1ccc(C)c(NC(=O)c2cc3c([nH]c4ccccc43)c(C)n2)c1	n	n	n	n	n	n
O=C1NCCN1Cc1ccccc1F	n	x	x	x	n	x
O=S(=O)(Nc1cccnc1)c1cccc(Cl)c1	n	n	n	n	n	n
